For eight compounds, growth inhibition results are on record in PubChem BioAssay (NCI).

This is part of a sample that, as a whole, favours compounds with a hit. Of some 79,000 tested, about 15% had one in any assay. A number with no mark means an inactive call. Calls of active or inactive are those of the source. Cut-off read from the data, not from the text of the source: active = growth inhibition above about 70%; inactive = the rest.

A short description of the assay: NCI Yeast Anticancer Drug Screen. Data for the rad52 strain (AID 147).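 Note: 0% = growth of vehicle-treated control cultures.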 The following applies: S. cerevisiae rad52 mutant growth inhibition, stronger effect = higher value. The method, then:
Growth inhibition of yeast strains with defined genetic alterations is measured as a screen for potential anti-cancer activity. Selected strains with alterations in DNA damage repair or cell cycle control were exposed to compounds and growth inhibition was measured relative to vehicle treated controls. The strain used in this assay is rad52

With `CC(C)OC(=O)Oc1ccccc1OC(=O)OC(C)C`, the growth inhibition is -3% (at 1.2 µM); -3% (at 3.7 µM); 1% (at 11.0 µM); 2% (at 33.0 µM); -3% (at 100.0 µM).
Consider `O=C1C2C(C(=O)N1c1ccc(OCc3ccccc3)cc1)C1c3ccccc3C2C2CCCCN21` (stereo not given), for which the growth inhibition was -3% (at 1.2 µM); 1% (at 3.7 µM); 3% (at 11.0 µM); 12% (at 33.0 µM); 79% (active) (at 100.0 µM).
For `O=C(Nc1ccc(Cl)cc1)OCC#CCCl`, in that order: 5%, -1%, 15%, 16% and 27%.
On the same counts, the results for `CCCCc1cc(O)ccc1O` are 2%, 13%, 24%, 27% and 29%.
For `COC(=O)c1ccc([N+](=O)[O-])c(O)c1`, in that order: -5%, -3%, 17%, 49% and 98% (active).
As to `CC(C)c1cc(C(C)C)c(O)c(C([O-])[O-])c1.CC(C)c1cc(C(C)C)c(O)c(C([O-])[O-])c1.CC(C)c1cc(C(C)C)c(O)c(C([OH2+])[OH2+])c1.CC(C)c1cc(C(C)C)c(O)c(C([OH2+])[OH2+])c1.[Cu+2].[Cu+2].[OH3+].[OH3+]`, the growth inhibition was 5% (at 1.2 µM); 12% (at 3.7 µM); 26% (at 11.0 µM); 61% (at 33.0 µM); 92% (active) (at 100.0 µM).
Take `CCN(CC)CC(O)c1ccc2ccc3ccccc3c2c1` (stereo not given): the growth inhibition (at 1.2 µM) was 3%; the growth inhibition (at 3.7 µM) is 7%; the growth inhibition (at 11.0 µM) was 14%; the growth inhibition (at 33.0 µM) was 14%; the growth inhibition (at 100.0 µM) was 46%.
Turning to `Cc1ccc(S(=O)(=O)Oc2cc(Cl)c(Cl)cc2Cl)cc1`, the growth inhibition runs as follows: (at 1.2 µM) -1%; (at 3.7 µM) 4%; (at 11.0 µM) 9%; (at 33.0 µM) -5%; (at 100.0 µM) 17%.
